Screens from PubChem BioAssay.
TIM10 inh: growth inhibitors of isogenic TIM10 control yeast, primary screen, counter-screen for tim10-1 yeast inhibitor project, luminescence, uHTS | actives 1.4% (n = 330,000) | S. cerevisiae TIM10 strain growth, BacTiter-Glo luminescence, 24 h | inhibition, % at 10 µM | AID 463195, 2010;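 active = inhibition of 40% or more at the single tested concentration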;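 also: wild-type TIM10 isogenic control strain grown at permissive 25 °C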
tim10-1 inh: growth inhibitors of tim10-1 mutant yeast, primary screen, luminescence, uHTS | S. cerevisiae tim10-1 ts strain growth, BacTiter-Glo, 24 h | actives 2.2% (n = 330,000) | AID 463190, 2010 | inhibition, % at 20 µM;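 active = inhibition of at least 40%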;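 also: mutant grown at 25 °C; 0% = DMSO wells with yeast and 100% = wells holding no yeast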
PfHsp90 set2: growth inhibition of PfHsp90-expressing yeast, primary screen, antimalarial PfHsp90 inhibitor project, S. cerevisiae, BacTiter-Glo luminescence, single point, set 2 | inhibition, % at 9.4 µM | BacTiter-Glo ATP, 48 h; yeast lacking PDR1 and PDR3 efflux regulators | AID 504621, 2011 | actives 0.32% (n = 310,000);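 active = every replicate shows inhibition above about 80%, whatever the replicate mean, limit read from the data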;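 also: 0% = DMSO neutral controls and 100% = 20 µM radicicol positive controls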
NLRP3 yeast inh: NALP3 inflammasome inhibitors in reconstituted yeast, primary screen, luminescence, uHTS. Yeast reconstituted NLRP3/ASC/caspase-1, beta-gal luminescence, 24 h. inhibition, % at 10 µM. actives 0.39% (n = 330,000);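 active = inhibition of 50% or more; inactive = inhibition below 50%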;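 also: plate controls were induced DMSO wells for no effect and uninduced yeast grown without galactose for full effect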
tim23-1 inh: growth inhibitors of tim23-1 mutant yeast, primary screen, luminescence, uHTS. actives 1.3% (n = 330,000). inhibition, % at 20 µM. S. cerevisiae tim23-1 growth, BacTiter-Glo luminescence, 24 h;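 active = growth inhibition of the mutant yeast at or above 50%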;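 also: temperature-sensitive mutant grown at 25 °C; plate controls were DMSO-treated mutant yeast for no effect and medium wells lacking yeast for full effect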
NALP3 yeast conf: NALP3 inhibitors retested in yeast, confirmation, luminescence, single concentration | shares compounds with NLRP3 yeast inh | yeast expressing human NALP3 | inhibition, % at 10 µM | actives 81% (n = 1,300) | AID 435006, 2010; in the data active = inhibition above about 48%
Casp1-ASC yeast: CASP1-PYCARD signaling inhibition in yeast, confirmatory test, counterassay for NLRP3 inhibitor program, one-dose. shares compounds with NLRP3 yeast inh. yeast expressing Caspase-1-ASC, luminescence counter screen. inhibition, % at 10 µM. actives 66% (n = 1,000). AID 488784, 2010
NALP3 yeast rt: NALP3 inhibitors in yeast, repeat test, confirmation, luminescence, single concentration, retest; AID 488794, 2010; inhibition, % at 10 µM; actives 53% (n = 1,000); yeast expressing human NALP3, luminescence read-out; shares compounds with NLRP3 yeast inh
tim10-1 confirm: growth inhibitors of tim10-1 mutant yeast, confirmation, single concentration, luminescence, S. cerevisiae | shares compounds with tim10-1 inh | S. cerevisiae tim10-1 ts strain growth, BacTiter-Glo, 24 h | inhibition, % at 20 µM | actives 56% (n = 7,400) | AID 463213, 2010;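 active = inhibition of yeast growth at or above a set limit in either of two repeat tests at 20 µM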;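 also: tim10-1 mutant grown at permissive 25 °C to find synthetic lethal compounds; 0% = DMSO yeast wells and 100% = medium wells without yeast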
TIM10 conf: growth inhibitors of wild-type TIM10 yeast, confirmation, counter-screen for tim10-1 synthetic lethality project, single concentration, luminescence, S. cerevisiae. shares compounds with TIM10 inh. S. cerevisiae tim10 strain growth, BacTiter-Glo luminescence, 24 h. inhibition, % at 10 µM. actives 63% (n = 4,600);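 active = inhibition of yeast growth at or above a set limit in either of two replicates at 10 µM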;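 also: this counterscreen used the strain with wild-type TIM10; 0% = yeast with DMSO and 100% = medium wells lacking yeast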
tim23-1 confirm: tim23-1 mutant yeast growth inhibitors, confirmation, luminescence, single concentration. shares compounds with tim23-1 inh. inhibition, % at 20 µM. AID 463218, 2010. actives 83% (n = 4,400). S. cerevisiae tim23-1 growth, BacTiter-Glo luminescence, 24 h;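 active = inhibition above about 39% in either of two replicate wells at 20 µM, limit read from the data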;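 also: temperature-sensitive tim23-1 mutant grown at 25 °C; 0% = DMSO wells with yeast and 100% = medium wells without yeast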
Active calls of the source: *; · = not tested or not shown. Compounds with a hit are over-represented: about 3.7% of the library has one in this group of screens. Rule as the data show it, unless noted: active = inhibition above about 50%; inactive = the rest.

SMILES	TIM10 inh	tim10-1 inh	PfHsp90 set2	NLRP3 yeast inh	tim23-1 inh	NALP3 yeast conf	tim10-1 confirm	TIM10 conf	tim23-1 confirm	others
Oc1ccc(Oc2ccc(Oc3ccc(O)cc3)cc2)cc1	-16	-10	-91	79*	59*	83*	·	·	51*	Casp1-ASC yeast=93*;NALP3 yeast rt=85*
CCCNC(=S)Nc1ccc(Oc2ccccc2)cc1	42*	42*	5	42	33	·	21	24	·
O=C(Nc1scc(-c2ccccc2)c1C(=O)O)c1ccc(F)cc1	60*	67*	39	61*	85*	74*	72*	45*	86*	Casp1-ASC yeast=48;NALP3 yeast rt=60*
CNc1nc(N)c([N+](=O)[O-])c(Nc2cccc(F)c2)n1	67*	52*	12	75*	80*	86*	48*	79*	79*	Casp1-ASC yeast=78*;NALP3 yeast rt=56*
Cc1cccc(C(=O)O/N=C(\N)c2ccccn2)c1	23	15	32	31	30	·	·	·	·
O=C(Nc1cccc(Cl)c1)N1CCc2ccccc2C1	64*	38	-4	66*	65*	85*	·	62*	84*	Casp1-ASC yeast=74*;NALP3 yeast rt=75*
CC1(C)CC(=NOC(=O)c2ccccc2)CC(C)(C)N1O	58*	58*	-14	18	68*	·	61*	70*	78*
CCN(CC)c1nc(C(N)=O)cc(-c2ccccc2)n1	48*	63*	-7	53*	67*	41	61*	15	74*	Casp1-ASC yeast=65*;NALP3 yeast rt=47
COc1ccc(-c2cc3nc4n(c(=O)c3s2)CCC4)cc1	70*	58*	26	53*	58*	72*	54*	76*	55*	Casp1-ASC yeast=35;NALP3 yeast rt=36
O=C(O)c1ccc(S(=O)(=O)/N=C2\C=C(Nc3ccccc3F)C(=O)c3ccccc32)cc1	74*	79*	24	94*	81*	83*	84*	74*	89*	Casp1-ASC yeast=99*;NALP3 yeast rt=97*
CN(C)CCNC(=O)C(=O)Nc1cc2c3c(c1)CCN3C(=O)CC2	0	-15	-12	1	-18	·	·	·	·
COc1ccc(O)c(CNn2c(-c3ccc(Br)cc3)nc3ccccc3c2=O)c1	28	35	-4	27	31	·	·	·	·
COc1cc(/C=C2\N=C(c3c(-c4ccccc4)noc3C)OC2=O)ccc1OC(C)=O	39	35	-23	3	29	·	·	·	·
COc1ccc(C(=O)On2c(-c3ccc(Br)cc3)nc3ccccc3c2=O)cc1	74*	57*	2	62*	61*	86*	52*	74*	79*	Casp1-ASC yeast=57*;NALP3 yeast rt=68*
O=C(c1ccc2c3n(nc2c1)-c1ccc(Cl)cc1CO3)N1CCOCC1	-3	14	-5	16	-1	·	·	·	·
CC(=NC1CC1)C1=C(O)c2ccccc2C1=O	-5	-5	21	21	0	·	·	·	·
CN(C)c1ccc(-n2cccc2/C=C/[N+](=O)[O-])cc1	92*	86*	107*	61*	90*	65*	86*	95*	78*
Cc1ccccc1NC1=C/C(=N\S(=O)(=O)c2ccc(C(=O)O)cc2)c2ccccc2C1=O	21	27	-18	42	48	·	·	·	·
Cc1ccn(-c2ccc(NC(=O)c3cccs3)cc2)n1	38	13	59	59*	75*	82*	·	·	69*	Casp1-ASC yeast=64*;NALP3 yeast rt=35
CS(=O)(=O)n1nc(OC(=O)c2cccs2)cc1N	0	5	1	-7	16	·	·	·	·
CSc1ccc2c(c1)N(CCC1CCCCN1C)c1ccccc1S2 (stereo not given)	53*	23	-6	52*	17	60*	·	29	·	Casp1-ASC yeast=52*;NALP3 yeast rt=33
CCOC(=O)CNc1nc(Cl)nc(Nc2ccc(C)cc2)n1	-4	-2	-40	0	-17	·	·	·	·
CCCCCCCCCCCCCCCC(=O)OC(CC(=O)O)C[N+](C)(C)C (stereo not given)	5	64*	109*	57*	4	45	22	·	·	Casp1-ASC yeast=67*;NALP3 yeast rt=45
CCN(CC)CCNC(=O)c1c(O)c2cccc3c2n(c1=O)CCC3	·	·	6	·	·	·	·	·	·
Cc1nc2ccc(NS(=O)(=O)c3c(C)c(C)cc(C)c3C)cc2s1	3	12	-1	21	5	·	·	·	·
SMILES	TIM10 inh	tim10-1 inh	PfHsp90 set2	NLRP3 yeast inh	tim23-1 inh	NALP3 yeast conf	tim10-1 confirm	TIM10 conf	tim23-1 confirm	others
CC(C)(C)c1ccc(C(=O)N/N=C/c2cccc(Cl)c2)cc1	63*	37	3	54*	66*	71*	·	52*	77*	Casp1-ASC yeast=54*;NALP3 yeast rt=41
C#C[C@]1(O)CC[C@H]2[C@@H]3CCc4cc(O)ccc4[C@H]3CC[C@@]21C	27	50*	-29	55*	52*	68*	34*	·	49*	Casp1-ASC yeast=51*;NALP3 yeast rt=44
O=S1(=O)C=C(Sc2nc3ccccc3s2)c2ccccc21	77*	69*	·	62*	66*	64*	65*	86*	12	Casp1-ASC yeast=86*;NALP3 yeast rt=59*
CN(C)CCCN(C(=O)c1ccc(Br)s1)c1nc2cc3c(cc2s1)OCO3	2	27	20	12	23	·	·	·	·
COc1ccc(CN2CCC(C(=O)c3ccc(F)cc3)CC2)cc1	-19	-17	-4	15	4	·	·	·	·
N/C(=N\OC(=O)CCc1ccccc1)c1ccc(Br)cc1	61*	47*	17	10	65*	·	56*	55*	46*
CC(C)(C)C1CCc2[nH]c3ccccc3c(=O)c2C1 (stereo not given)	44*	29	28	72*	46	94*	·	33*	·	Casp1-ASC yeast=72*;NALP3 yeast rt=77*
CC1=[N+](C)N(c2ccccc2)C(=O)C1N=Cc1ccc(Cl)cc1 (stereo not given)	8	2	5	3	9	·	·	·	·
Cc1ccc(CNC(=O)c2ccccc2NC(=O)C2=CSCCO2)cc1	18	40	-24	24	24	·	18	·	·
CC1CN(S(=O)(=O)c2cccc(C(=O)NCC(c3cccs3)N3CCOCC3)c2)CC(C)O1 (stereo not given)	·	·	-8	·	·	·	·	·	·
COc1cc(C(C[N+](=O)[O-])c2c(C)[nH]c3ccccc23)cc(OC)c1OC (stereo not given)	21	25	24	10	39	·	·	·	·
O=C(N/N=C/c1ccsc1)c1cc2ccccc2o1	55*	46*	-8	72*	56*	87*	-4	48*	67*	Casp1-ASC yeast=71*;NALP3 yeast rt=75*
